PubChem BioAssay AID588398 (Broad Institute, 2011)
Out of some 1,200 compounds screened, about 110 (9.2%) were called active. Inconclusive results (about 8%) are left out.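 How the source made its calls: active means pathway reporter half-maximal dose under half the control reporter's, or control reporter unaffected while pathway reporter is inhibited; inconclusive means either signal flat at 30 to 70% inhibition or poorly fitted; inactive means the rest.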 Only a sample is shown. Entries with a potency or affinity are not part of this list.

assay: TES1-eGFP NF-kB reporter inhibition versus Tet-On dsRED, dose response, selectivity assay for LMP1 NF-kB inhibitor project, imaging, HEK293T, dual-color eGFP/dsRED, cherry-picks (AID 588398); details: 48 h; HEK293T Tet-On dsRED counter-screen channel, at 19.5 µM (top of the series)

SMILES	outcome
CC1Cc2ccccc2N1c1ncnc(N)c1[N+](=O)[O-] (stereo not drawn)	inactive
CCCn1c(C)cc(C(=O)CN2C(=O)c3ccccc3S2(=O)=O)c1C	inactive
COc1cccc(/C=N/Nc2nccnc2Cl)c1O	inactive
COc1ccc(/C=C2\N=C(C)OC2=O)cc1[N+](=O)[O-]	inactive
CCN1CCN(Cc2ccc(NC(=O)c3ccc(C)c(NC(=O)c4cccc(-c5cn[nH]c(=O)c5)c4)c3)cc2C(F)(F)F)CC1	inactive
Cc1cc(N)nc(=O)n1C1CC(O)C(CO)O1 (stereo not drawn)	inactive
N/C(=N\OC(=O)c1cccc(Br)c1)c1ccccn1	inactive
COc1cc(C=C2CCCC(=Cc3ccc(OCC4CO4)c(OC)c3)C2=O)ccc1OCC1CO1 (stereo not drawn)	inactive
CS(=O)(=O)Nc1ccc(C2=NN(S(C)(=O)=O)C(c3ccccc3)C2)cc1 (stereo not drawn)	inactive
CCSc1nnc(NC(=O)CCn2c(=O)oc3ccccc32)s1	inactive
c1nc(NCc2ccc3c(c2)OCO3)c2cc(-c3ccoc3)ccc2n1	inactive
COc1ccc(N2C3=[N+](CC2(C)O)c2ccccc2CC3)cc1 (stereo not drawn)	inactive
c1ccc(-n2nnc3c(N4CCOCC4)ncnc32)cc1	inactive
O=C(NCc1ccco1)C1CC(=O)N(c2cccc(Cl)c2)C1 (stereo not drawn)	inactive
COCCn1c(SCC(=O)NCc2ccco2)nnc1-c1c[nH]c2ccccc12	inactive
O=C1CCC(C(=O)N2CCCCCC2)CN1CCc1ccc(Cl)cc1 (stereo not drawn)	inactive
COc1ccc(NC(=O)/C(C#N)=C/c2cc(C)n(-c3ccc(N4CCOCC4)c([N+](=O)[O-])c3)c2C)cc1	inactive
CCOC(=O)c1nc(NCc2ccccc2F)c2ccccc2n1	inactive
CCOC(=O)c1cc(-c2ccccc2)n(CC(=O)Nc2cccc(OC)c2)c1C	inactive
COc1cc(/C=N/NC(=O)c2cc(C34CC5CC(CC(C5)C3)C4)[nH]n2)ccc1O	inactive
COc1cc(/C=C2\SC(=S)N(NC(=O)c3ccncc3)C2=O)ccc1O	inactive
CCOC(=O)c1cn2nc(N3CCCC3)ccc2n1	inactive

SMILES	outcome
COc1ccc2[nH]c(-c3ccc(C)cc3)cc(=O)c2c1	inactive
Cc1ccc(C(=O)Nc2nnc(SCC(=O)N3CCCc4ccccc43)s2)cc1	inactive
O=C(C1CC1)N1N=C(c2ccc(Br)cc2)CC1(O)C(F)(F)F (stereo not drawn)	inactive
COc1ccccc1C(=O)Nc1c[nH]c(=O)[nH]c1=O	inactive
COc1ccccc1OCc1ccc(C(=O)c2ccccc2)cc1	inactive
COc1ccc(-c2csc(Nc3cccc(C)n3)n2)cc1OC	inactive
CS(=O)(=O)c1ccc(Sc2nc3ccccc3s2)c([N+](=O)[O-])c1	inactive
O=C(Nc1ncc(Br)s1)C(Cc1ccccc1)n1cccc1 (stereo not drawn)	inactive
CCOc1ccccc1C(=O)NC1CC2CCCC(C1)N2Cc1nnnn1Cc1ccco1 (stereo not drawn)	inactive
O=c1cc(C2CCCCC2)[nH]c(=O)[nH]1	inactive
Cc1ccc(-c2nc3cccnc3o2)cc1NC(=O)COc1ccc(C(C)(C)C)cc1	inactive
CNC(=S)N1N=C(c2cccs2)CC1c1ccc(F)cc1 (stereo not drawn)	inactive
Oc1ccc(C=NNC(=S)Nc2ccccc2)nc1	inactive
S=C(N/N=C/c1ccc2ncccc2c1)Nc1cccnc1	inactive
Cn1cc(S(=O)(=O)N2CCN(C(=O)c3ccco3)CC2)c(=O)n(C)c1=O	inactive
Cn1cccc1C(=O)OCC(=O)Nc1ccc2c(c1)OCO2	inactive
Cc1cc(C)nc(SCC(=O)OCN2C(=O)c3ccccc3C2=O)n1	inactive
O=C(Nc1ccc(N2CCOCC2)cc1)c1cnccn1	inactive
Cc1ccccc1C(=O)N1CCN(c2ccc(NC(=O)c3ccco3)cc2Cl)CC1	inactive
O=C(CCCOc1ccccc1)N1CCN(c2ccccc2)CC1	inactive
N#CC(C#N)c1ccnc2ccccc12	inactive
COc1ccc(NC(=O)C[C@H]2C(=O)N(CCc3ccccc3)C[C@@H]2c2ccc(OC)cc2)cc1	inactive

SMILES	outcome
COc1cc(OC)cc(-c2c(C#Cc3ccsc3)c3cc(-c4cc(OC)c(OC)c(OC)c4)ccc3n2C)c1	inactive
COc1cccc(N=Nc2ccc(O)c3ncccc23)c1	inactive
COc1cccc(C2Nc3ccc4ccccc4c3C3=C2C(=O)CC(C)(C)C3)c1OCC(=O)O (stereo not drawn)	inactive
COc1ccc(-n2c(C)c([N+](=O)[O-])c3ccc(O)c(CN(C)C)c32)cc1	inactive
COc1ccc(/C=C2\SC(=O)N(CCCC(=O)Nc3ccc(C(=O)O)cc3)C2=O)cc1	inactive
CCc1nc(SCC(=O)c2ccc3c(c2)OCCO3)c2ccccc2n1	inactive
Cc1ccc(C(=O)Nc2ccc3c(c2)OCCO3)cc1	inactive
Cc1ccc(C(=O)Nc2ccc3c(c2)OCCO3)c(Cl)c1	inactive
O=C(Nc1ccc2c(c1)OCCO2)c1ccccn1	inactive
O=C(CCCN1C(=O)[C@H]2CC=CC[C@H]2C1=O)NCc1nc(-c2ccc(Cl)cc2)no1	inactive
CC1(C)CC(=O)C(CC2=C(O)CC(C)(C)CC2=O)=C(O)C1	inactive
CC(C)CC1C(=O)N(Cc2cn(CC3CCCCC3)nn2)CCS(=O)(=O)N1Cc1ccc(-c2ccc(F)nc2)cc1 (stereo not drawn)	inactive
Cc1cc(=O)[nH]c(N=N/C(=N/Nc2ccccc2C)c2ccccc2)n1	inactive
COC(=O)c1ccccc1NC(=O)CSc1nnnn1C	inactive
COc1ccc(S(=O)(=O)NCC(c2cccnc2)N2CCN(c3ccc(F)cc3)CC2)cc1C (stereo not drawn)	inactive
O=C(CCNc1cccc(F)c1)c1cc2ccccc2o1	inactive
NC(=O)c1sc2nccc(Nc3ccccc3)c2c1N	inactive
Cc1nn(-c2ccccc2)c(Cl)c1C1C(C#N)=C(N)Oc2n[nH]c(C)c21 (stereo not drawn)	inactive
O=S(=O)(c1ccc2c(c1)C(=NO)c1cc(S(=O)(=O)N3CCCCC3)ccc1-2)N1CCCCC1	inactive
COc1ccc(S(=O)(=O)N2CCOCC2)cc1NC(=O)COC(=O)CCS(=O)(=O)c1ccc(C)cc1	inactive
Oc1ccc2ccccc2c1N=Nc1ccccn1	inactive
c1ccc(C(=NNc2nc3ccccc3s2)c2ccccn2)cc1	inactive

SMILES	outcome
CCOC(=O)c1sc(NC(=O)CNCc2ccccn2)c(C(=O)OCC)c1C	inactive
Oc1c(N=NC(=S)Nc2ccccc2F)c2ccccc2n1Cc1ccccc1	inactive
COc1ccc(OCc2cccc(C(=O)NN)c2)cc1	inactive
COc1ccc(C=C2OC(=O)C(C(C)=O)=C2O)cc1	inactive
COc1ccc(-c2[nH]ncc2/C=N\NS(=O)(=O)c2ccc(Cl)cc2)cc1	inactive
Cc1ccc(CCNC(=O)Cc2ccc(NC3=NC4CS(=O)(=O)CC4S3)cc2)cc1 (stereo not drawn)	inactive
O=C(NN1C(=O)C2C3C=CC(C4CC34)C2C1=O)c1cccc(Cl)c1 (stereo not drawn)	inactive
CCc1ccccc1NC(=O)COC(=O)c1c(C)nsc1NC	inactive
Oc1c(N=NC(=S)Nc2ccccc2F)c2ccccc2n1Cc1ccccc1Cl	inactive
O=c1cc(Cl)nc2ccccn12	inactive
COc1ccc(-c2cc(C(=O)N3CCCC3)no2)cc1	inactive
COc1ccc(CNC(=O)N2[C@H]3CC[C@@H]2C=C(c2ccc(F)cc2OCc2ccccc2)C3)cc1OC	inactive
COc1cc(C(=O)Oc2ccccc2/C=N/NC(=O)c2ccc(C)c(Cl)c2)cc(OC)c1OC	inactive
CCCC(=O)NCCCc1nc2ccccc2[nH]1	inactive
O=C(Nc1nc(-c2ccccn2)cs1)c1ccc(Cl)s1	inactive
O=C(c1ccccc1)C(CCC(CN1CCOCC1)C(=O)c1ccccc1)CN1CCOCC1 (stereo not drawn)	inactive
COc1ccc(C(=O)NCCN2CCOCC2)cc1[N+](=O)[O-]	inactive
CCON1C(=O)C2(CCCCC2)C(=O)C12C=CCCC2 (stereo not drawn)	inactive
COc1cc(N(C)C)c([N+](=O)[O-])cc1C(=O)N1CCN(Cc2ccccc2)CC1	inactive
CC1CCN(C(=O)/C(=C\c2cccs2)NC(=O)c2ccccc2)CC1	inactive
CCn1c(NC(=O)c2ccc(C)cc2)c2ccccc2nc1=O	inactive
COc1ccc2cc(-c3cc(C(=O)OCC(=O)Nc4c(C)n(C)n(-c5ccccc5)c4=O)c4ccccc4n3)ccc2c1	inactive

SMILES	outcome
COc1ccc(N2Cc3ccccc3C2=O)cc1	inactive
O=C(NCc1ccccc1Cl)C1CCCN1S(=O)(=O)c1ccc(F)cc1 (stereo not drawn)	inactive
CCc1cc(C(=O)Nc2ncccc2O)sc1C	inactive
O=C(Nc1ncccc1O)c1ccc(S(=O)(=O)NCc2ccco2)cc1	inactive
COCCn1c(SCC(=O)N2CCc3ccccc32)nc2c(c1=O)SC(C)C2 (stereo not drawn)	inactive
COc1ccc(-c2oc3ncnc(NCCN4CCOCC4)c3c2-c2ccc(OC)cc2)cc1	inactive
COc1ccc(-c2csc3ncnc(NCCCO)c23)cc1	inactive
COc1ccc(-c2cc(C(F)(F)F)n3nc(C(=O)N4CCOCC4)nc3n2)cc1	inactive
Cc1ccccc1C(=O)N1CCN(c2ccc(NC(=O)CSc3ccc(Cl)cc3)cc2)CC1	inactive
CCC(C)Nc1nc(-c2ccccn2)nc2ccccc12 (stereo not drawn)	inactive
CN(Cc1ccccc1)c1nc(N)c([N+](=O)[O-])c(NCc2ccccc2)n1	inactive
Cc1ccc(C)c(S(=O)(=O)N2CCN(CC(=O)N3CCc4ccccc4C3)CC2)c1	inactive
CCOc1ccc(OCC(=O)Nc2nccs2)cc1	inactive
O=C(c1ccc(COc2ccccc2Cl)o1)N1CCCC1	inactive
Cc1cc(C)n2nc(CC(=O)NC3CCCCCC3)nc2n1	inactive
CCOC(=O)c1cn2nc(N3CCCCC3)ccc2n1	inactive
COc1ccc(CCC(=O)Nc2ccc(C)c([N+](=O)[O-])c2)cc1	inactive
O=C(C=C1SCCS1)/C=C/c1ccco1	inactive
Cc1ccccc1Cn1c(O)c(N=NC(=S)Nc2ccccc2F)c2ccccc21	inactive
CCc1ccc(C(=O)COC(=O)c2cccc(N3C(=O)c4c(C)nc5ccccc5c4C3=O)c2)cc1	inactive
